These results are taken from ChEMBL document CHEMBL1961873, “Compounds: GSK PKIS; Assays: Nanosyn kinase panel” (2012).

Where “and” joins values, the source holds several entries; their conditions need not be identical. Equal values may be shown once.

The first assay has as its target T1, Serine/threonine-protein kinase Sgk1 (Homo sapiens) (UniProt O00141).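 Further: mean percent inhibition of SGK1, from the GSK PKIS screening panel.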
T1 sequence (whole entry): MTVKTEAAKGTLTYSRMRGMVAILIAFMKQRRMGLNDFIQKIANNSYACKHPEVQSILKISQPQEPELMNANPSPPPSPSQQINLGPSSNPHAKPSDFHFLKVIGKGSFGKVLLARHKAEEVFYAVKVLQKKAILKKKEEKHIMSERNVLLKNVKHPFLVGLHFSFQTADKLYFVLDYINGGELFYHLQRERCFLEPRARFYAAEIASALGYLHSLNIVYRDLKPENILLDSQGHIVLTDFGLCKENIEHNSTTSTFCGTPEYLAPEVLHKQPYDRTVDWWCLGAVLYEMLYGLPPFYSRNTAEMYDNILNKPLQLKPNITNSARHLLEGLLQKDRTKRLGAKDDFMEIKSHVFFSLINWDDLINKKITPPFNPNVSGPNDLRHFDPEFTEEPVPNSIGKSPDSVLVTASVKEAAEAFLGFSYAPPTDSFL
The note with it: at 1 µM.
For `CCCNc1cccc(-n2ncc3c(N/N=C/c4ccncc4)ncnc32)c1`, the inhibition is 13.6%.

As to `COC(=O)Nc1nc2ccc(Oc3ccc(NC(=O)Nc4cc(C(F)(F)F)ccc4F)cc3)cc2s1`, the inhibition amounted to 0.95%.

For `N#Cc1ccc2c(-c3ccnc(NC4CC4)n3)c(-c3ccc(F)cc3)nn2c1`, the inhibition is 1.98%.

On to `Fc1cccc(COc2ccc(Nc3ncncc3C#Cc3ccccc3)cc2Cl)c1`, for which the inhibition was 7.69%.

Turning to `NS(=O)(=O)c1cccc(N/C=C2\C(=O)Nc3ccccc32)c1`, the inhibition was found to be 26.9%.

Take `COc1ccccc1-c1cc(/C=C2\C(=O)Nc3ncc(Br)cc32)cc(Br)c1O`: the inhibition worked out at 5.53%.

For `COC(=O)Nc1nc2cc(Oc3ccc(NC(=O)Nc4ccccc4)cc3)ccc2[nH]1`, the inhibition came out at 5.31%.

On to `O=C(O[C@H]1CN[C@H](C#Cc2cc3ncnc(Nc4ccc5c(cnn5Cc5ccccc5)c4)c3s2)C1)N1CCOCC1`, for which the inhibition is -1.15%.

`CCn1c(-c2nonc2N)nc2cncc(C(=O)NCCNC)c21`: the inhibition was 18.1%.

Turning to `Cc1cc(O)cc(C)c1/C=C/c1cncc(C(=O)OC(C)(C)C)c1`, the inhibition is 2.22%.

Take `N#Cc1cccc(Nc2ncc(-c3ccccc3)o2)c1`: the inhibition was found to be 7.53%.

For the compound `CNC(=O)c1sc(-n2cnc3cc(OC)c(OC)cc32)cc1OCc1ccccc1C(F)(F)F`, the inhibition was determined as 1.23%.

For the compound `COc1ccc2ncn(-c3cc(O[C@H](C)c4ccccc4C(F)(F)F)c(C(N)=O)s3)c2c1`, the inhibition turned out to be 0.95%.

As for `COc1ccc(-c2nn3ncccc3c2-c2ccnc(Nc3ccc(F)c(F)c3)n2)cc1`, the inhibition was 9.35%.

For `Cc1cc(O)cc(C)c1/C=C/c1cncc(C(N)=O)c1`, the inhibition was determined as 2.14%.

As for `Fc1ccc(Nc2nccc(-c3c(-c4ccc(C(F)(F)F)cc4)nn4ncccc34)n2)cc1F`, the inhibition is 2.25%.

Turning to `c1ccc(-c2n[nH]cc2-c2ccnc(-c3ccc(OCCn4ccnc4)cc3)c2)nc1`, the inhibition is 2.43%.

Turning to `COc1cc(N2CCN(C(C)C)CC2)ccc1Nc1nc(Nc2cccc(F)c2C(=O)O)c2cc[nH]c2n1`, the inhibition was determined as 5.92%.

Consider `CS(=O)(=O)Nc1ccc(-c2cc(-c3ccccc3)cc(C(N)=O)c2N)cc1`, for which the inhibition worked out at 2.29%.

In the case of `Nc1ncnc2occ(-c3ccc(NC(=O)Nc4cc(C(F)(F)F)ccc4F)cc3)c12`, the inhibition is 3.4% and 1.19%.

Consider `COc1cc2c(cc1Nc1nc(Nc3cccc(F)c3C(N)=O)c3cc[nH]c3n1)N(C(=O)CN1CCN(C(C)C)CC1)CC2`, for which the inhibition is 1.29%.

Take `CCS(=O)(=O)c1ccc(OC)c(Nc2ncc(-c3cccc(C(C)=O)c3)o2)c1`: the inhibition worked out at 5.11%.

Turning to `CC(C)c1ccc(-c2cc(-c3c[nH]nc3-c3ccccn3)ccn2)cc1`, the inhibition turned out to be 0.95%.

With `O=C(O[C@H]1CN[C@H](C#Cc2cc3ncnc(Nc4ccc5c(ccn5Cc5cc(F)ccc5F)c4)c3s2)C1)N1CCOCC1`, the inhibition was 3.13%.

As to `CN(c1ccc(NC(=O)NCCN2CCOCC2)cc1)c1ccnc(Nc2ccc(CS(C)(=O)=O)cc2)n1`, the inhibition amounted to 5%.

Turning to `NS(=O)(=O)c1ccc(N/N=C2\C(=O)Nc3cccc(CCc4ccncc4)c32)cc1`, the inhibition amounted to 1.65%.

Turning to `CNC(=O)c1cncc(/C=C/c2ccccc2C)c1`, the inhibition was 5.48%.

Take `CN1CCC(C(=O)Nc2n[nH]c3nc(-c4ccc(O)cc4)c(Br)cc23)CC1`: the inhibition is 10.4% and 4.16%.

For `COc1c(C(N)=O)cc(-c2ccc(Cl)cc2)cc1-c1ccc(S(N)(=O)=O)cc1`, the inhibition was 2.71%.

`CN1CCN(Cc2ccc(-c3cc4ncnc(Nc5ccc(OCc6cccc(F)c6)c(Cl)c5)c4s3)o2)CC1`: the inhibition is 3.57% and 7.64%.

Consider `NC(=O)c1ccc2c(-c3ccnc(NCCCO)n3)c(-c3ccc(F)cc3)nn2c1`, for which the inhibition was found to be 2.32%.

The target of a further assay is T2, Serine/threonine-protein kinase Sgk2 (Homo sapiens) (UniProt Q9HBY8).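 Further: each value is a mean percent inhibition of SGK2 from the GSK PKIS kinase screen.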
T2 sequence (whole entry): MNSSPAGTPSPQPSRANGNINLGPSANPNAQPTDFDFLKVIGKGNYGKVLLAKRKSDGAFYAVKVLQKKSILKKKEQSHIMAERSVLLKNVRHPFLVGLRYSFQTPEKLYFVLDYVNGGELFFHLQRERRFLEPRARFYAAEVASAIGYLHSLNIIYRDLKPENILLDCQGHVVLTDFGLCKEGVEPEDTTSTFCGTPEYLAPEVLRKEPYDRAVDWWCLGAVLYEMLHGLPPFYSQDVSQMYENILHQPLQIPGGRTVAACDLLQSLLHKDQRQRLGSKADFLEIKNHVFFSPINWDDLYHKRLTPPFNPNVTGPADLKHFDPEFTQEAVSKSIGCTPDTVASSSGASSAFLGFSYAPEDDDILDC
The note with it: at 0.1 µM.
In the case of `CCCNc1cccc(-n2ncc3c(N/N=C/c4ccncc4)ncnc32)c1`, the inhibition is 2.41%.

`COC(=O)Nc1nc2ccc(Oc3ccc(NC(=O)Nc4cc(C(F)(F)F)ccc4F)cc3)cc2s1`: the inhibition was -4.85%.

`N#Cc1ccc2c(-c3ccnc(NC4CC4)n3)c(-c3ccc(F)cc3)nn2c1`: the inhibition was -0.02%.

For the compound `Fc1cccc(COc2ccc(Nc3ncncc3C#Cc3ccccc3)cc2Cl)c1`, the inhibition was found to be 5.33%.

Take `NS(=O)(=O)c1cccc(N/C=C2\C(=O)Nc3ccccc32)c1`: the inhibition was determined as 4.31%.

For the compound `COc1ccccc1-c1cc(/C=C2\C(=O)Nc3ncc(Br)cc32)cc(Br)c1O`, the inhibition turned out to be 3.23%.

As for `COC(=O)Nc1nc2cc(Oc3ccc(NC(=O)Nc4ccccc4)cc3)ccc2[nH]1`, the inhibition turned out to be 0.16%.

Take `O=C(O[C@H]1CN[C@H](C#Cc2cc3ncnc(Nc4ccc5c(cnn5Cc5ccccc5)c4)c3s2)C1)N1CCOCC1`: the inhibition is -1.55%.

Take `CCn1c(-c2nonc2N)nc2cncc(C(=O)NCCNC)c21`: the inhibition worked out at 2.29%.

Turning to `Cc1cc(O)cc(C)c1/C=C/c1cncc(C(=O)OC(C)(C)C)c1`, the inhibition was 3.61%.

`N#Cc1cccc(Nc2ncc(-c3ccccc3)o2)c1`: the inhibition worked out at 1.9%.

Regarding `CNC(=O)c1sc(-n2cnc3cc(OC)c(OC)cc32)cc1OCc1ccccc1C(F)(F)F`, the inhibition is 0.8%.

Take `COc1ccc2ncn(-c3cc(O[C@H](C)c4ccccc4C(F)(F)F)c(C(N)=O)s3)c2c1`: the inhibition is -1.23%.

Take `COc1ccc(-c2nn3ncccc3c2-c2ccnc(Nc3ccc(F)c(F)c3)n2)cc1`: the inhibition was 5.4%.

Regarding `Cc1cc(O)cc(C)c1/C=C/c1cncc(C(N)=O)c1`, the inhibition is 3.61%.

In the case of `Fc1ccc(Nc2nccc(-c3c(-c4ccc(C(F)(F)F)cc4)nn4ncccc34)n2)cc1F`, the inhibition was 0.8%.

Regarding `c1ccc(-c2n[nH]cc2-c2ccnc(-c3ccc(OCCn4ccnc4)cc3)c2)nc1`, the inhibition came out at 0.56%.

`COc1cc(N2CCN(C(C)C)CC2)ccc1Nc1nc(Nc2cccc(F)c2C(=O)O)c2cc[nH]c2n1`: the inhibition came to 0.2%.

Take `CS(=O)(=O)Nc1ccc(-c2cc(-c3ccccc3)cc(C(N)=O)c2N)cc1`: the inhibition was 9.08%.

With `Nc1ncnc2occ(-c3ccc(NC(=O)Nc4cc(C(F)(F)F)ccc4F)cc3)c12`, the inhibition was -0.51% and 1.78%.

Consider `COc1cc2c(cc1Nc1nc(Nc3cccc(F)c3C(N)=O)c3cc[nH]c3n1)N(C(=O)CN1CCN(C(C)C)CC1)CC2`, for which the inhibition was found to be 1.96%.

For `CCS(=O)(=O)c1ccc(OC)c(Nc2ncc(-c3cccc(C(C)=O)c3)o2)c1`, the inhibition turned out to be 2.27%.

For `CC(C)c1ccc(-c2cc(-c3c[nH]nc3-c3ccccn3)ccn2)cc1`, the inhibition was 3.97%.

With `O=C(O[C@H]1CN[C@H](C#Cc2cc3ncnc(Nc4ccc5c(ccn5Cc5cc(F)ccc5F)c4)c3s2)C1)N1CCOCC1`, the inhibition was 4.36%.

Turning to `CN(c1ccc(NC(=O)NCCN2CCOCC2)cc1)c1ccnc(Nc2ccc(CS(C)(=O)=O)cc2)n1`, the inhibition worked out at 1.89%.

As for `NS(=O)(=O)c1ccc(N/N=C2\C(=O)Nc3cccc(CCc4ccncc4)c32)cc1`, the inhibition came out at 3.09%.

For the compound `CNC(=O)c1cncc(/C=C/c2ccccc2C)c1`, the inhibition stood at 2.67%.

Turning to `CN1CCC(C(=O)Nc2n[nH]c3nc(-c4ccc(O)cc4)c(Br)cc23)CC1`, the inhibition was 3.28% and 2.28%.

`COc1c(C(N)=O)cc(-c2ccc(Cl)cc2)cc1-c1ccc(S(N)(=O)=O)cc1`: the inhibition stood at 5.14%.

`CN1CCN(Cc2ccc(-c3cc4ncnc(Nc5ccc(OCc6cccc(F)c6)c(Cl)c5)c4s3)o2)CC1`: the inhibition was 1.23% and 4.49%.

Take `NC(=O)c1ccc2c(-c3ccnc(NCCCO)n3)c(-c3ccc(F)cc3)nn2c1`: the inhibition was determined as 4.31%.

A word on the inhibition: it is the change of the read-out against control, counted positive when it falls.
